D1 antagonist – blocks dopamine activation of the human D1 receptor. P21728. HEK293 TREx D1 cells, calcium flux, dopamine EC80; active compounds read low. activity change, negative = inhibition, % at 10 µM. hit rate 3.2% among 360,000. AID 504652; in the data active = activity change below about -30%; note: % is set by controls: 0 for no effect and ±100 for the full control effect
Target sequence (P21728 whole entry, looked up): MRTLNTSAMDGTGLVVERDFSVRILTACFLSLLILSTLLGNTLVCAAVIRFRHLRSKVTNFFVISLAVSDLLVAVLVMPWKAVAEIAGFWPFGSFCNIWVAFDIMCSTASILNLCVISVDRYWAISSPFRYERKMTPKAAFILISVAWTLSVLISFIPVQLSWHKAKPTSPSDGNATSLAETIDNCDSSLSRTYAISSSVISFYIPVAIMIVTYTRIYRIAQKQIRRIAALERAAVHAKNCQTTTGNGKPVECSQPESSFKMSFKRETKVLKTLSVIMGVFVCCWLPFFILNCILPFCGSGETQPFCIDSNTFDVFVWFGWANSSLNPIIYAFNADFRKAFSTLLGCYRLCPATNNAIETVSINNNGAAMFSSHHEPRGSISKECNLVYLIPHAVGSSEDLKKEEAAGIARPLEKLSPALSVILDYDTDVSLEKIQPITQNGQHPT
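Using tetracycline-induced force-coupled D1 Hek293 cells and a calcium dye, signals were followed for 180 s after compound, then for 180 s after EC80 dopamine, to detect inhibitors.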
DRD3 antagonist – antagonists of human D3 dopamine receptor. max response, negative = inhibition, %. hit rate 2.5% among 360,000. D3R cells, DiscoveRx beta-arrestin luminescence, antagonist mode; active compounds read low. P35462; in the data active = max response below about -50%; inconclusive = no clear call, values can overlap the other calls; note: % is set by controls: 0 for no effect and ±100 for the full control effect
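Cells plated overnight at 1500 cells/well, then exposed to library compounds with dopamine controls for 90 minutes at 37 degrees C. DiscoveRx reagent added for 30–60 minutes at room temperature; luminescence read, quantitative HTS format.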
D3 ag – agonists of human D3 dopamine receptor; P35462; D3R DiscoveRx beta-arrestin cells, luminescence, 90 min; max activation, %; hit rate 0.58% among 410,000; AID 652048; in the data active = max activation above about 30%; note: 0% is about no effect
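Agonist-mode cell screen: cells plated at 1500/well and incubated overnight at 37 °C, then exposed to library compounds for 90 min at 37 °C. Detection reagent was added for 30–60 min at room temperature, and luminescence was read.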
D1 potentiator – human D1 dopamine receptor positive modulation | hit rate 0.036% among 360,000 | HEK293 TREx D1 cells, calcium flux, dopamine EC20 potentiation | P21728 | potentiation, % at 10 µM | AID 504651; in the data active = potentiation above about 30%; note: 0% is about no effect
D1 agonist – activates the human D1 dopamine receptor | HEK293 T-REx D1 cells, calcium flux, agonist mode | activation, % at 2 µM | hit rate 1% among 360,000 | AID 504660; in the data active = activation above about 30%; note: 0% is about no effect
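Inducible HEK293 T-REx D1 cells, force-coupled to calcium signalling, were plated at 4000 cells/well with tetracycline and held overnight at 30 C. After no-wash calcium dye loading, compound-evoked calcium rise over 180 s flagged agonists.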
* marks the source's active call; other numbers are inactive results; ? = inconclusive; · = not tested or not shown; ! = repeats disagree. Hits are enriched below; roughly 6% of the tested compounds scored in any of these assays.

SMILES	D1 antagonist	DRD3 antagonist	D3 ag	D1 potentiator	D1 agonist
COc1c(C)cc(Br)cc1C(=O)Nc1ccc(C)cc1[N+](=O)[O-]	-6	-13	-4	-2	4
CN(C)CCC(=O)N1C/C(=C/c2ccccc2)C(=O)/C(=C\c2ccccc2)C1	·	-85*	-24	·	·
CCCCC(CC)CN=C(N)NC(N)=NCCCCCCN=C(N)NC(N)=NCC(CC)CCCC (configuration not stated)	-75*	0	-28	2	2
COc1cccc(-n2c(-c3ccco3)nc3c(cnn3-c3ccc(C)cc3)c2=O)c1	-9	·	-11	-2	7
COc1cccc(SCc2noc(C(=O)NCCN(C)C)c2C(=O)NCCN(C)C)c1	·	19	14	·	·
COc1cccc2c1C(=O)c1c(O)c3c(c(O)c1C2=O)C[C@@](O)(C(=O)CO)C[C@@H]3O[C@H]1C[C@H](N)[C@@H](O)[C@H](C)O1	·	0	-64	·	·
CCCCN1CCCC1CNC(=O)c1cc(C#N)c2ccccc2c1OC (configuration not stated)	-41*	·	·	-4	4
Cc1cccc(S(=O)(=O)N2CCN(Cc3ccc4c(c3)OCO4)CC2)c1	-34*	-7	0	-11	2
Cc1cc(NC(=O)CSc2nnc(NC(=O)C3CC(=O)N(c4ccccc4C)C3)s2)no1 (configuration not stated)	9	10	-2	10	2
CCOc1ccc(C2C(C(=O)Nc3ccccc3OC)=C(C)Nc3c(C(=O)Nc4cccc(C)c4)cnn32)cc1 (configuration not stated)	-28	·	-6	-6	1
COc1ccc(CN2CCN(c3ccccn3)CC2)c(OC)c1	-22	?	18	-8	4
S=C(c1ccc(Br)cc1)N1CCN(Cc2ccccc2)CC1	-7	-78*	-44	-1	1
Cc1cc(C)c(NC(=O)CSc2nc(=O)n3cc(C)ccc3n2)c(C)c1	4	-7	-2	-6	2
CC(C)CCC[C@@H](C)[C@H]1CC(=O)C2=C3CC[C@H]4C[C@@H](O)CC[C@]4(C)[C@H]3CC[C@@]21C	·	·	-1	·	·
CCOCCCNC(=O)c1ccc2c(=O)n(CCc3ccccc3)c(=O)[nH]c2c1	-39*	·	6	-1	0
COc1ccc(C(=O)NC(NC(=S)Nc2ccc(S(N)(=O)=O)cc2)C(Cl)(Cl)Cl)cc1 (configuration not stated)	4	-75*	-2	-2	2
CCCC(=O)Nc1nnc2n1CCS2	6	·	2	-2	-1
CSc1cccc(CN2CCN(CCc3ccccc3)C(CCO)C2)c1 (configuration not stated)	2	-114*	-25	-7	0
CN1C(c2ccc(F)cc2)=CS/C1=C(/C#N)c1nnc(N2CCOCC2)n1-c1ccccc1	26	-12	-6	1	3
Cc1ccc(NC(=O)c2ccc(CSc3nnc(C)s3)cc2)cc1	-10	11	-6	35*	125*
COc1ccc(NC(=O)Cn2c(=O)n(CC3CCCO3)c(=O)c3ccccc32)cc1 (configuration not stated)	-2	·	10	-1	-2
Cc1nn(CCCC(=O)NCc2ccccc2)c(=O)c2cc3sccc3n12	-32*	·	-1	1	-2
CCOC(=O)c1c(/N=C/c2cccc([N+](=O)[O-])c2O)sc(C)c1C	9	-102*	-12	1	3
Cc1ccc(S(=O)(=O)N2CCN(Cc3noc(CCC(=O)N4CCCCC4)n3)CC2)c(C)c1	-9	·	-4	-2	7
Cn1c(Cn2c(=O)sc3ccccc32)nnc1SCC(=O)NCc1ccc(F)cc1	2	-16	-1	-1	2
SMILES	D1 antagonist	DRD3 antagonist	D3 ag	D1 potentiator	D1 agonist
Cc1csc(NC(=O)c2ccc(COc3ccccc3)o2)n1	-35*	10	0	-9	14
O=C(/C=C/Nc1cccc(F)c1)c1ccco1	2	-12	1	-4	0
O=c1oc2c3c4c(cc2s1)CCCN4CCC3	4	-19	0	-3	1
Cc1oc2ncn(CC(C)C)c(=O)c2c1C(=O)NCCCN1CCCCC1C (configuration not stated)	-2	·	-5	-4	1
Brc1ccc(CN2CCN(c3ccccn3)CC2)s1	-16	-8	68*	-4	2
O=[N+]([O-])c1cccc(S(=O)(=O)N2CCN(S(=O)(=O)c3ccc4c(c3)OCCO4)CC2)c1	-5	·	·	5	1
O=C(OCc1cc(=O)n2nc(-c3cccs3)sc2n1)c1ccc(F)cc1	-1	·	10	0	3
COc1ccccc1CNC(=O)COC(=O)c1c[nH]c2ccccc12	-41*	13	-1	-19	45*
c1ccc(-c2ccccc2OCCCN2CCCCCC2)cc1	-43*	?	-1	-10	24
S=c1[nH]nc(Cc2cccc3ccccc23)n1-c1ccccc1	8	-51*	-1	-4	2
Clc1cccc(CNCCCSc2nnnn2-c2ccccc2)c1	2	·	-20	-1	27
CCC(C)NC(=O)c1cc(C)no1 (configuration not stated)	-2	-64*	-9	2	3
COc1ccc(NC(=O)C(=O)c2cc(C)n(-c3ccc(C)cc3)c2C)cc1Cl	-53*	·	5	-2	4
COCCNC(=S)N(CCc1c(C)[nH]c2ccc(F)cc12)Cc1cccs1	-38*	-16	-3	-2	15
CCc1ccccc1S(=O)(=O)Cc1ccc(C(=O)NCc2ccc3c(c2)OCO3)o1	-56*	15	6	-8	0
COc1ccccc1C(=O)N1CCN=C1c1ccccc1	-3	-9	34*	-5	4
Cc1ccc(NC(=S)NC2CC3CCCC(C2)N3Cc2ccco2)cc1 (configuration not stated)	-65*	-14	-36	-3	41*
Nc1nc(NC2CC2)c2ncn([C@@H]3C=C[C@@H](CO)C3)c2n1	·	·	6	·	·
COc1cc(C(C)=O)ccc1OCC(O)CN1CCN(c2cc(C)cc(C)c2)CC1 (configuration not stated)	-29	-56*	-11	-6	28
N#Cc1c(N)nc(SCC(=O)NC2CCCCC2)c(C#N)c1-c1ccc(Cl)cc1	-7	-12	46*	-4	1
CCSc1nnc(NC(=O)c2cccc(S(=O)(=O)N(C)c3ccccc3)c2)s1	6	1	1	-5	2
Cc1ccc(-n2ncc3c(NCCCn4ccnc4)ncnc32)cc1C	-60*	·	4	-3	-4
CCOC(=O)C1=C(C)Nc2ccccc2N=C1NC(=O)Cc1ccc(Br)cc1	4	0	1	1	-1
Cc1cc(C)n(-c2nc(C)c(C)c(=O)n2CC(=O)Nc2ccc(OC(F)(F)F)cc2)n1	·	·	-19	1	1
COc1cc(C(=O)N/N=C/c2ccsc2C)cc(OC)c1OC	9	-53*	-12	-2	1
O=C(Nc1ccccc1Cl)c1c(F)c(F)c(F)c(F)c1F	·	-62*	-5	·	·

Source: PubChem BioAssay
